What all share (test): DAPPL (digital affinity profiling via proximity ligation, sequencing); 10 mM Tris-HCl pH 7.5, 50 mM NaCl, 1 mM DTT, 4% glycerol, room temperature, 30 min; GST-TFs on glutathione beads, 16-mer random dsDNA library, 0.1% formaldehyde crosslink after washing; high values mean tight binding
Details in all cases: protein: recombinant; tags: N-terminal GST; dsDNA, one strand shown

Assay [1] addresses T1, FLI1 (Homo sapiens, UniProt Q01543 1-452).
T1 sequence: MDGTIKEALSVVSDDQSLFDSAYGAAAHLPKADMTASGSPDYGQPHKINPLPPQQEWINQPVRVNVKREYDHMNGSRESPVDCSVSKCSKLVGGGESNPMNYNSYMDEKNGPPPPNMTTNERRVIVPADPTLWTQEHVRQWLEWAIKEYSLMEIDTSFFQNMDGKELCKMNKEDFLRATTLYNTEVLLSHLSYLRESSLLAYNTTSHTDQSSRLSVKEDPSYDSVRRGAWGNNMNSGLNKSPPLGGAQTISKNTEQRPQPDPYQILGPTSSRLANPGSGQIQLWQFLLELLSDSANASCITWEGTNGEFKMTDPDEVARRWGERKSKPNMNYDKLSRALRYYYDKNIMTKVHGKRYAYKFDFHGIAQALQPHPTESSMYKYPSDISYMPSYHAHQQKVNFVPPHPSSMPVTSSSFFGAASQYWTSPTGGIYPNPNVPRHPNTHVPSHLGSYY
The method, boiled down: (§1)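 Each value of binding signal is a hexamer's read frequency for a factor divided by the same hexamer's frequency in the tag-only sample. Barcoded, bead-captured GST fusions of human transcription factors made in yeast were pooled with that sample and incubated with 200 nmole of a random double-stranded 16-mer DNA library in Tris/NaCl/DTT/glycerol buffer at room temperature for 30 min. Washing, 0.1% formaldehyde crosslinking, proximity ligation, PCR and Illumina NextSeq500 sequencing followed.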

Assay [2] concerns the target T2, ELK1 (Homo sapiens, UniProt P19419 1-428).
T2 sequence: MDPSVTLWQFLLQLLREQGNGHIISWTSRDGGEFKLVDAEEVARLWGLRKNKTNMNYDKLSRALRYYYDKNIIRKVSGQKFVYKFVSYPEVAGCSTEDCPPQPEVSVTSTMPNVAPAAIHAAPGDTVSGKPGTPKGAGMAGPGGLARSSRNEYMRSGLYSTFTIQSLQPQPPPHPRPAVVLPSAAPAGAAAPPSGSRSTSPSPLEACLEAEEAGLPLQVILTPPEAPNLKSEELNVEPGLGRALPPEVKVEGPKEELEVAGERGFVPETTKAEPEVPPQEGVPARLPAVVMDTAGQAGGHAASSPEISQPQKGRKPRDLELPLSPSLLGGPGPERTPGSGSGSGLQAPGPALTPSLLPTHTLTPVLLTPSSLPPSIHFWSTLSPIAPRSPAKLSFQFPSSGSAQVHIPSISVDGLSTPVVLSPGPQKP
The method, boiled down:
as §1

For assay [3], the target named is T3, GABPA (Homo sapiens, UniProt Q06546 1-454).
T3 sequence: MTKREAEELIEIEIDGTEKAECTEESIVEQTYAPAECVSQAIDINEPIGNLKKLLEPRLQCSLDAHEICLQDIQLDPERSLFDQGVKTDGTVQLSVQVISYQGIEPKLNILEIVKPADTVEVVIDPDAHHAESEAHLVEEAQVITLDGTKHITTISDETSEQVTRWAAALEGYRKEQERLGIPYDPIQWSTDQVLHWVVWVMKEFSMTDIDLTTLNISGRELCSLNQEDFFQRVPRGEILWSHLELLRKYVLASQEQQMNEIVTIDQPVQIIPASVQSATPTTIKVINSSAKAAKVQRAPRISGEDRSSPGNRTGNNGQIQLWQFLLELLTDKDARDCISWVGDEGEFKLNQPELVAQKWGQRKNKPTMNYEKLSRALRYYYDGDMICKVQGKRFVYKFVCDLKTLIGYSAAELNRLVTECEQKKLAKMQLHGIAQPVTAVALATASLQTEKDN
The method, boiled down:
as §1

In assay [4] the target is T4, ERG (Homo sapiens, UniProt P11308 1-479).
T4 sequence: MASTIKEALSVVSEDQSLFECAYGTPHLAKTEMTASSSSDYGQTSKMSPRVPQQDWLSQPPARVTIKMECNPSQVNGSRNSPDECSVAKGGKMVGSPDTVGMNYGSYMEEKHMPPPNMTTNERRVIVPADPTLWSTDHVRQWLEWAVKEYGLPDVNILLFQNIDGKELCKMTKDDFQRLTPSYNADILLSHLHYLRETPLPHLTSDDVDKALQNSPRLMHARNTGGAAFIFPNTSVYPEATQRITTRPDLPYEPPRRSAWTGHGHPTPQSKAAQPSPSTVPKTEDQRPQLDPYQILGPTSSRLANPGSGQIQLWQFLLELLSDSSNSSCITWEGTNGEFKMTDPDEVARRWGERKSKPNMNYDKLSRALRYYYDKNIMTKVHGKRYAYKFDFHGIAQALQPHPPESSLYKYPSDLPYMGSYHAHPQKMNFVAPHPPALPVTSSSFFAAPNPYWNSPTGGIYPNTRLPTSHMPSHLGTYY
The method, boiled down: as §1

For assay [5], the target named is ELF1 (Homo sapiens, UniProt P32519 1-619). The method, boiled down:
as §1

The target in assay [6] is T5, EHF (Homo sapiens, UniProt Q9NZC4 1-300).
T5 sequence: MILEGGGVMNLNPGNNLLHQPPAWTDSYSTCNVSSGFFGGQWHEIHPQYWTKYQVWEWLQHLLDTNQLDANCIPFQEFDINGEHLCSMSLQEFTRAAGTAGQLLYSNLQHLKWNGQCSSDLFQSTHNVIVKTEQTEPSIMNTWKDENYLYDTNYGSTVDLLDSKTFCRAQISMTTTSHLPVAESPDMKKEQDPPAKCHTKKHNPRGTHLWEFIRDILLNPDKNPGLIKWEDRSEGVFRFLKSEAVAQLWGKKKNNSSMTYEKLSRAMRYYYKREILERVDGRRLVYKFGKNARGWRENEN
The method, boiled down:
as §1

In assay [7] the target is SPI1 (Homo sapiens, UniProt P17947 1-270). The method, boiled down: as §1
The target of assay [8] is SPIB (Homo sapiens, UniProt Q01892 1-262). The method, boiled down: as §1
In assay [9] the target is T6, ELK3 (Homo sapiens, UniProt P41970 1-407).
T6 sequence: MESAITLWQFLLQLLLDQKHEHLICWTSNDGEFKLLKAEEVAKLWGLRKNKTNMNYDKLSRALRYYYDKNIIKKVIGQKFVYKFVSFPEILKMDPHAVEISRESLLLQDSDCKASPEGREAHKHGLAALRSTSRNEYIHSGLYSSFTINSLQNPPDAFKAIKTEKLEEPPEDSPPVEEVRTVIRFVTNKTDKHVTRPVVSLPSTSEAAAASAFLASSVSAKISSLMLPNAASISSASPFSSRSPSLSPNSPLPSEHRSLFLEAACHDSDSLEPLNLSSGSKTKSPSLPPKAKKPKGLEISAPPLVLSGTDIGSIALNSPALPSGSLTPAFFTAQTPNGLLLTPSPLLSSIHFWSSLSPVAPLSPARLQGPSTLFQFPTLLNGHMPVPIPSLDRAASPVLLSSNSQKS
The method, boiled down:
as §1

In assay [10] the target is T7, FEV (Homo sapiens, UniProt Q99581 1-238).
T7 sequence: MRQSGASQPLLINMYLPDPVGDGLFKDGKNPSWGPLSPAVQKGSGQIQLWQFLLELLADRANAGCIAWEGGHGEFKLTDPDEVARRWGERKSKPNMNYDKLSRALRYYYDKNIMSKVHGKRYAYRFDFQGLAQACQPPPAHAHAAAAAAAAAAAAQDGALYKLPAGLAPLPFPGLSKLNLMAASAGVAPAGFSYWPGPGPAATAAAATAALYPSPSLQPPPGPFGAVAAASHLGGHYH
The method, boiled down:
as §1

In assay [11] the target is ETV5 (Homo sapiens, UniProt P41161 1-510). The method, boiled down:
as §1

In assay [12] the target is T8, SPIC (Homo sapiens, UniProt Q8N5J4 1-248).
T8 sequence: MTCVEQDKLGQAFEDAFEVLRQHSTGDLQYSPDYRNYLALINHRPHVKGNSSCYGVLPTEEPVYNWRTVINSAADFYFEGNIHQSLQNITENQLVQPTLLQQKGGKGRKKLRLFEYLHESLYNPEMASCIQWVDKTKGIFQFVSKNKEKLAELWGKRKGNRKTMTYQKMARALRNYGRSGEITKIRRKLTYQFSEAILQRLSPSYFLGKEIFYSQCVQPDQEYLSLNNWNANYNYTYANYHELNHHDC
The method, boiled down:
as §1

For assay [13], the target named is ELF4 (Homo sapiens, UniProt Q99607 1-663). The method, boiled down: as §1
For assay [14], the target named is T9, ELK4 (Homo sapiens, UniProt P28324-2 1-405).
T9 sequence: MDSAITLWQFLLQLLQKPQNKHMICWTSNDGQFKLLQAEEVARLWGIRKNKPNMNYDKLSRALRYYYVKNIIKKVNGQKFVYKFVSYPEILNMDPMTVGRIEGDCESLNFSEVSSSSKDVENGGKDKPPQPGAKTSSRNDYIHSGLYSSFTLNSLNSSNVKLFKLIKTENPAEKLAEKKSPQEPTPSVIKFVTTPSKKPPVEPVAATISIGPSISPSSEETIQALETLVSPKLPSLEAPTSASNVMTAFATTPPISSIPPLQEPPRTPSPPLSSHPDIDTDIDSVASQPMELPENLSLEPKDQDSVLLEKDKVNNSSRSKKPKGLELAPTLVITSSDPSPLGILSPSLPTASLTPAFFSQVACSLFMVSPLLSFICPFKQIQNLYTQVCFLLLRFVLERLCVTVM
The method, boiled down: as §1

For assay [15], the target named is T10, ETV2 (Homo sapiens, UniProt O00321 1-342).
T10 sequence: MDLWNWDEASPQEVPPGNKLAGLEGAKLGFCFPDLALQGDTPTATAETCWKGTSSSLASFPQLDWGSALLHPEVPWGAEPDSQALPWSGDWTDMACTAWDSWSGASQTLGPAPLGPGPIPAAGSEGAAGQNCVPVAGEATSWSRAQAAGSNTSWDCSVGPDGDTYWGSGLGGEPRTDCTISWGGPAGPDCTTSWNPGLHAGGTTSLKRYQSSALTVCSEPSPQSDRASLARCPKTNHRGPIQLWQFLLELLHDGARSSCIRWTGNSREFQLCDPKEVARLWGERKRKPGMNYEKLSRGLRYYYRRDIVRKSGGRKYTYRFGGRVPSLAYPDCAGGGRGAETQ
The method, boiled down:
as §1

The target of assay [16] is T11, ELF3 (Homo sapiens, UniProt P78545 1-371).
T11 sequence: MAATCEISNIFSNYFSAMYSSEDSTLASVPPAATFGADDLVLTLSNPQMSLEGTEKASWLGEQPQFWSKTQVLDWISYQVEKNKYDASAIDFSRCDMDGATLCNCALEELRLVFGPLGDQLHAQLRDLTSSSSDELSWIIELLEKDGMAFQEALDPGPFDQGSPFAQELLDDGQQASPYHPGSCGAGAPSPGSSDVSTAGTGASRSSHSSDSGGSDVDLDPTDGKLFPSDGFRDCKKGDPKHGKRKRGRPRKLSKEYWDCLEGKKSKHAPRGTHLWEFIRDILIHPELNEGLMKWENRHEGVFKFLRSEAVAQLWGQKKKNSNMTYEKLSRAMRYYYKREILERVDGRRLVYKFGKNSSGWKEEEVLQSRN
The method, boiled down: as §1

The target in assay [17] is ETV1 (Homo sapiens, UniProt P50549 1-477). The method, boiled down: as §1
Sequence of ETV1 (P50549 whole entry): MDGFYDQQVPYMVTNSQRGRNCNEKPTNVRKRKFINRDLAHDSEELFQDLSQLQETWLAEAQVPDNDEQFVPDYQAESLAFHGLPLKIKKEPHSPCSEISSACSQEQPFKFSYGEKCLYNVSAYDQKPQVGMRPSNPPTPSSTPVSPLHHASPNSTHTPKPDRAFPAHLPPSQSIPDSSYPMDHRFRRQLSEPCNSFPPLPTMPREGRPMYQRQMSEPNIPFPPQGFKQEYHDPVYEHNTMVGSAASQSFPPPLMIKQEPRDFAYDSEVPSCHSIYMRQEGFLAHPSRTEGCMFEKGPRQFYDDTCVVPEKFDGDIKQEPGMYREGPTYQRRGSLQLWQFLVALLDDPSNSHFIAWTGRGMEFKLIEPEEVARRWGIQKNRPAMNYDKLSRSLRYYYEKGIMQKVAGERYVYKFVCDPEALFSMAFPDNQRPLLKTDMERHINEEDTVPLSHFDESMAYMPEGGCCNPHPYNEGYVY

Sequence of ETV5 (P41161 whole entry): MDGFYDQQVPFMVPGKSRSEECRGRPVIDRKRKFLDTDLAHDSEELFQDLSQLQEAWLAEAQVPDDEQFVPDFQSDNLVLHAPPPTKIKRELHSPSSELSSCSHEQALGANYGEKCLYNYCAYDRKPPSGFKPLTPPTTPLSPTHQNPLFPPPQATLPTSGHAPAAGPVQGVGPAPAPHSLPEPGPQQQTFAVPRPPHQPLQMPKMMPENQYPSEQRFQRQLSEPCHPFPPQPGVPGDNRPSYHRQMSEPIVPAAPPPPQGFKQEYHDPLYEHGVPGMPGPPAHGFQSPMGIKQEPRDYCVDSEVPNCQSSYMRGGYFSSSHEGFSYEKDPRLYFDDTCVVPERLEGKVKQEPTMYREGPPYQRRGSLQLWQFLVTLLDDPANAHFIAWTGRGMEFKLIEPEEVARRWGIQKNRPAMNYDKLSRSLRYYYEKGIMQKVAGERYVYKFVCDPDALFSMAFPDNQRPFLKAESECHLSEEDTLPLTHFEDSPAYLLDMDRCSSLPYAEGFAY
Sequence of ELF4 (Q99607 whole entry): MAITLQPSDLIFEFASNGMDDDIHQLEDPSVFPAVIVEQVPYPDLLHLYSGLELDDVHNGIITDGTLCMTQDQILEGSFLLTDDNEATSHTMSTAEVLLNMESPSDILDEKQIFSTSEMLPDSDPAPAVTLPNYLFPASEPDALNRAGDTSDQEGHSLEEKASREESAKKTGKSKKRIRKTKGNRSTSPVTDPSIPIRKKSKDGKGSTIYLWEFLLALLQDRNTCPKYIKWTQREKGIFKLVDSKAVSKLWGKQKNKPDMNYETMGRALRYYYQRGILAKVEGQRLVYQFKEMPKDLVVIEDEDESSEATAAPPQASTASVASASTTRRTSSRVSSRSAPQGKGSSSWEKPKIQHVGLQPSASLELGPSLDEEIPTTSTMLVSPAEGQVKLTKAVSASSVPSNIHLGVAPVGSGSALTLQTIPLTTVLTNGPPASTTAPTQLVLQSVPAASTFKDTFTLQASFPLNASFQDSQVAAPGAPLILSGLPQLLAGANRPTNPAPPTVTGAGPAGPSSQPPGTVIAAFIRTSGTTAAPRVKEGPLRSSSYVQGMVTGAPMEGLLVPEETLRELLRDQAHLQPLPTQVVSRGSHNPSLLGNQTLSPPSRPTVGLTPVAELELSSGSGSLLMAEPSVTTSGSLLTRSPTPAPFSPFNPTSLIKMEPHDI
Sequence of SPIB (Q01892 whole entry): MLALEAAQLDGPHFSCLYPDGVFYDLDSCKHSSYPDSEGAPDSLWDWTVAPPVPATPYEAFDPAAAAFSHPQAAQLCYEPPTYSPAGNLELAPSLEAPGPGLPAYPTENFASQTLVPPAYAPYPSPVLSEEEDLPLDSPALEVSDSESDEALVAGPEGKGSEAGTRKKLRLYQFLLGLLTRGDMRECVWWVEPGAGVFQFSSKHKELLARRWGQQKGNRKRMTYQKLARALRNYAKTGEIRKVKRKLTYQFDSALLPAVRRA
Sequence of ELF1 (P32519 whole entry): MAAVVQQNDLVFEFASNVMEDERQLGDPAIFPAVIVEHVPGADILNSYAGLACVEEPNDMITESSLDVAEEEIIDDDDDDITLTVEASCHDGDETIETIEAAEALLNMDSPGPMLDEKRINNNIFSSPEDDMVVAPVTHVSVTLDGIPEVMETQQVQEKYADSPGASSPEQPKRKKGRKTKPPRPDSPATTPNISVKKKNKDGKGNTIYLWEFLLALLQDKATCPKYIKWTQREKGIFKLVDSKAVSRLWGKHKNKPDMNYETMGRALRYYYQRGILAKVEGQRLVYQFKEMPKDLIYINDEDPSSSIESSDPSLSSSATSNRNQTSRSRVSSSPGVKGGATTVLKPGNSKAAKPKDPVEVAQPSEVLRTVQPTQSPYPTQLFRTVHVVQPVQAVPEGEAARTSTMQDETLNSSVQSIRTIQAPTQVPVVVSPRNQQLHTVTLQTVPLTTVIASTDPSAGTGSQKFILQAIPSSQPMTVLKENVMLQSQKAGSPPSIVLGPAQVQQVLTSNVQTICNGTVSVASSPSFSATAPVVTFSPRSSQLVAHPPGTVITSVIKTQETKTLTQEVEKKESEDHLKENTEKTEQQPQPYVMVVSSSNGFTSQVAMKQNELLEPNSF

With ACACCT, the binding signal in [1] is 1.1 fold enrichment (6-mer frequency, TF over GST control); in [2], 1.09 fold enrichment (6-mer frequency, TF over GST control); in assay [3] it was 1.04 fold enrichment (6-mer frequency, TF over GST control); in [4] it was 1.12 fold enrichment (6-mer frequency, TF over GST control); in [5] it was 1.07 fold enrichment (6-mer frequency, TF over GST control); in assay [6], 1.13 fold enrichment (6-mer frequency, TF over GST control). The binding signal in [7] was 1.09 fold enrichment (6-mer frequency, TF over GST control); in assay [8], 1.03 fold enrichment (6-mer frequency, TF over GST control); in [9], 1.06 fold enrichment (6-mer frequency, TF over GST control); in assay [10] it was 1.03 fold enrichment (6-mer frequency, TF over GST control); in [11], 1.03 fold enrichment (6-mer frequency, TF over GST control); in [12], 1.04 fold enrichment (6-mer frequency, TF over GST control). Also, the binding signal was 1.11 fold enrichment (6-mer frequency, TF over GST control) in assay [13]; 1.1 fold enrichment (6-mer frequency, TF over GST control) in assay [14]; 1.03 fold enrichment (6-mer frequency, TF over GST control) in assay [15]; 1.03 fold enrichment (6-mer frequency, TF over GST control) in [16]; 1.13 fold enrichment (6-mer frequency, TF over GST control) in assay [17].

Source of the values: article PMC7862700, “An all-to-all approach to the identification of sequence-specific readers for epigenetic DNA modifications on cytosine”.
